Many of the other results were omitted from the sample, so hits are more common in it than they were.
DT40 TDP1 CPT: growth inhibition of DT40 Tdp1-/-;hTDP1 cells with camptothecin (screen for TDP1 inhibitors). 12% of 420,000 active. Potency, µM (titrated, usually from 46.2 µM), inactives show at the highest dose activity change, negative = growth inhibition, hits mostly inhibitors. chicken DT40 Tdp1-/-;hTDP1 cells + 20 nM CPT, ATP luminescence, 48 h; note: potency is the fitted concentration of half-maximal effect; nearly all actives have a fitted effect of over 55% in size
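Cell growth measured by CellTiter-Glo luminescence after a minimum 48 h, 37 C compound exposure with 20 nM CPT in Tdp1-knockout DT40 cells stably expressing hTDP1, seeded 400/well; qHTS titration format.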
IL1B secr inh: inflammasome signaling inhibition, IL-1 beta readout | 4.7% of 360,000 active | activity change, % at 57.5 µM | THP-1 LPS/ATP IL-1B secretion, AlphaLISA, 16 h; stronger effect = lower value; in the data active = activity change below about -50%; inconclusive = mostly about -30% to -49%
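THP-1 cells pretreated 1 hr with compounds (up to 57.5 uM final), then stimulated with LPS (250 ng/mL final) plus ATP (1.25 mM final); secreted IL-1B measured by AlphaLISA after 16 hr, decreased signal indicating inhibition.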
HT1080 IDH1KD tx: toxicity to HT-1080 IDH1 knockdown cells (counter line) | HT-1080 IDH1 knockdown viability, ATP luminescence, 48 h | Potency, µM (highest dose often 46.1 µM), for inactives: at the top dose activity, negative = toxicity, most hits filed as cytotoxic | 2% of 360,000 active;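 note: potency is the fitted concentration of half-maximal effect; 0% = DMSO wells and -100% = cell-free medium wells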
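Viability of IDH1-knockdown HT-1080 fibrosarcoma cells was assessed by CellTiter-Glo after 48 h at 37 °C with titrated compound; concentration-effect curves were classified by fit quality and response size.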
DT40 TDP1 no CPT: qHTS for Inhibitors of human tyrosyl-DNA phosphodiesterase 1 (TDP1): qHTS in cells in absence of CPT; DT40 Tdp1-/- hTDP1 cells, no CPT, ATP luminescence, 48 h; Potency, µM (top dose mostly 46.2 µM), for the others: top-dose activity change, negative = growth inhibition, actives largely listed as inhibitors; 15% of 420,000 active; AID 686978, 2013; note: potency is the fitted concentration of half-maximal effect; nearly all actives have a fitted effect of over 55% in size
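Compound effects on proliferation are scored in DT40 Tdp1-/-;hTDP1 cells in the absence of CPT. ATP levels (CellTiter-Glo luminescence) are recorded after a ≥48 hr, 37 °C incubation.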
12-LOX inh: blocks human arachidonate 12S-lipoxygenase; P18054; purified 12hLO, xylenol orange hydroperoxide absorbance; Potency, µM (titrated, usually from 108 µM), for the others: at the top dose activity change, negative = inhibition, usual class: inhibitors; 1.1% of 580,000 active; AID 1671190; note: potency is the fitted concentration of half-maximal effect
Target sequence (P18054 whole entry, looked up): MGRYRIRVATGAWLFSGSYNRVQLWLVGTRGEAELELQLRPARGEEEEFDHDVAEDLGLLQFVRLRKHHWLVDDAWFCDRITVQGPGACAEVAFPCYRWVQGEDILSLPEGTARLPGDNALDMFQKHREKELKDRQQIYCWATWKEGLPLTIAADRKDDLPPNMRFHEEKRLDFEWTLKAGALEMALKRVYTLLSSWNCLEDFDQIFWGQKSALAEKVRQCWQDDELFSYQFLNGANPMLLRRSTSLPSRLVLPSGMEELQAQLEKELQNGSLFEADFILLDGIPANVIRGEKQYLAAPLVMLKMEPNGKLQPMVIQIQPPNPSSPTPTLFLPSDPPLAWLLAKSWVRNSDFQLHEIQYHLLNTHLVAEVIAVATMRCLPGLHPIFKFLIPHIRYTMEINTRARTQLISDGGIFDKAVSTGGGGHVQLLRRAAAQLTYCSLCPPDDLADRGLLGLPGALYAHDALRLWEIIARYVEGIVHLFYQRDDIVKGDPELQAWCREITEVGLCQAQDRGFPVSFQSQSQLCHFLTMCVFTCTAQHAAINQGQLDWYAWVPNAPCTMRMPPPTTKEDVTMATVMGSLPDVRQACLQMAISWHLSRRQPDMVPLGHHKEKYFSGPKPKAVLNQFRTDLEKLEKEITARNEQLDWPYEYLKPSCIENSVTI
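Purified human 12hLO (150 nM final) in 25 mM Hepes, 0.01% Triton X-100, pH 7.0 was preincubated 15 min at room temperature with compound. Then 40 uM arachidonic acid was added, 30 min. Hydroperoxide was read by Fe-XO absorbance ratio 573/405 nm.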
HT1080-NT tox: kills 2HG-producing HT-1080-NT fibrosarcoma cells. Potency, µM (top dose mostly 46.1 µM), inactives show at the highest dose activity, negative = less viability, usual class: cytotoxic. 1.6% of 360,000 active. AID 686970. HT-1080-NT fibrosarcoma viability, CellTiter-Glo ATP luminescence, 48 h;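 note: NT is the 2HG producing partner of a matched IDH1 knockdown line; potency is the fitted concentration of half-maximal effect; 0% = DMSO-treated cells and -100% = media-only wells without cells; nearly all actives have a fitted effect of over 55% in size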
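Viability by CellTiter-Glo luminescence after 48 h compound exposure at 37C of HT-1080-NT cells (750/well, RPMI, 5% FBS). % activity scaled between DMSO wells and medium-only wells, then curve-fitted and categorized by curve class.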
* = called active by the depositor; i = inactive; ? = inconclusive; . = no result given; [ ] = dose if it differs, or a comment. Unless noted, calls come from the whole dose curve; as a rule, active = well fitted curve in the direction sought with a large enough effect; inconclusive = small, poorly fitted or top-dose-only effect, or another doubt; inactive = no such curve, though single readings can be large; an effect the other way counts as inactive or inconclusive. Unless noted, % is set by controls: 0 for no effect and ±100 for the full control effect.

SMILES	DT40 TDP1 CPT	IL1B secr inh	HT1080 IDH1KD tx	DT40 TDP1 no CPT	12-LOX inh	HT1080-NT tox
Cc1ccc(NC(=O)c2ccc3c(c2)OCCO3)cc1C	-9.7%	-50.1*	-9.1%	?	-0.7%	0.0%
O=C(Nc1ccc(Cl)nc1)c1cccn2nccc12	.	.	.	.	23.2%[176 µM]	.
CCc1ccccc1NC(=O)CN1CCN(C(=O)CNC(=O)Cc2cccc3ccccc23)CC1	-16.8%	-10.1	-8.3%	?	?	-5.9%
CC(C)(C)c1ccc(C(=O)NC(=S)N2CCCCCC2)cc1	18.4µM*	-6.1	?	13µM*	409.3%	?
Cc1c(C(=O)O)cccc1-c1ccc(/C=N/Nc2ccc(Br)cc2)o1	-3.8%	4.7	?	-24.6%	44.7µM*	-23.1%
COc1ccc(-n2c(SCC(=O)NCC3CCCO3)nc3c([nH]c4ccccc43)c2=O)cc1 (configuration not stated)	5.9%	18.2	0.0%	-6.8%	-9.5%	3.2%
O=C(NCc1cccnc1)[C@@H]1C[C@@H](O)CN1C1CCN(C(=O)c2cc(F)ccc2F)CC1	.	.	.	.	28.4%	.
COc1ccc(-c2noc(CCC(=O)NCCN3CCN(c4ccccc4F)CC3)n2)cc1	16.4µM*	-10.5	-1.5%	14.6µM*	0.0%	-5.4%
FC(F)Oc1ccccc1/C=N/n1cnc2ccccc21	?	14.5	-1.7%	18.4µM*	1.0%	-4.8%
COc1ccc2[nH]cc(CCNC(=O)COc3ccc4ccc(=O)oc4c3)c2c1	?	-23.3	-0.8%	20.6µM*	-5.6%	4.4%
Cc1cc(C(=O)OCC(=O)Nc2sc3c(c2C#N)CCC(C)C3)c2ccccc2n1 (configuration not stated)	12.8%	51.8	-5.3%	2.3%	39.8µM*	15.9%
O=c1c2ccccc2nc(N/N=C/c2ccc(O)cc2)n1O	?	12.0	-1.9%	-21.7%	113.6%	5.6%
COCCNC(=O)c1cc(S(=O)(=O)N(C)C2CCCCC2)ccc1Cl	-27.6%	34.1	8.8%	-29.7%	7.5%	5.8%
COc1ccc(CN2C(=O)c3ccccc3C(/C=N\OCc3ccc(F)cc3)C2=O)cc1 (configuration not stated)	?	0.0	?	8.2µM*	-16.8%	-25.2%
COCCn1c(SCCO)nc2c1c(=O)[nH]c(=O)n2C	.	.	.	.	-5.7%	.
CCn1c(CNc2ccc(Cl)cc2)nnc1SCc1ccccc1	?	-76.4*	-12.2%	?	-24.4%	-4.9%
c1ccc(-c2nnsc2-c2nc3ccccc3[nH]2)cc1	-4.7%	55.4	5.0%	?	3.8%	-5.9%
Cc1noc(/C=C/c2ccco2)c1S(=O)(=O)N1CCC(C(=O)N2c3ccccc3CC2C)CC1 (configuration not stated)	14.6µM*	?	-6.6%	18.4µM*	-29.4%	-1.4%
C[C@@H]1CC=C[C@H]2[C@H]1C(=O)N(Cc1ccccc1)[C@H]2c1ccc(-c2cc3ccccc3s2)cc1F	16.4µM*	28.5	6.9%	14.6µM*	-7.7%	3.8%
CN(C)c1ccc(C=C(c2nnnn2-c2ccccc2)c2nnnn2-c2ccccc2)cc1	20.6µM*	-13.9	4.6%	16.4µM*	10.1%	7.1%
Fc1ccccc1-c1csc(NCc2ccco2)n1	.	.	.	.	-4.6%	.
COCc1ccc(C(=O)NC(C)c2ccc(F)cc2F)cc1 (configuration not stated)	.	.	.	.	-21.1%	.
CC(c1ccccc1)N1CCN(C(=O)CCl)CC1 (configuration not stated)	11.6µM*	-78.8*	3.7%	18.4µM*	-17.5%	?
Cc1ccc(-n2c(C3CCN(C(=O)c4cccc(Cl)c4)CC3)n[nH]c2=O)cc1	.	.	.	.	3.4%	.
CCC1CCC2(CC1)NNC(=S)NN2	?	11.5	-5.8%	18.4µM*	?	-7.2%
SMILES	DT40 TDP1 CPT	IL1B secr inh	HT1080 IDH1KD tx	DT40 TDP1 no CPT	12-LOX inh	HT1080-NT tox
Cc1cccc(NC(=O)c2ccc3c(c2)OCCO3)c1	-24.9%	1.2	-23.9%	?	-12.6%	?
CCCCc1ccc(/C=C(\C#N)C(N)=S)s1	?	-25.2	-2.2%	?	39.8µM*	-22.7%
O=C(N1CCN(Cc2ccccc2)CC1)C1(c2ccc(Cl)cc2)CCOCC1	.	.	.	.	-0.8%[6.33 µM]	.
Cc1cccc(C=NNc2cc(N3CCOCC3)nc(OCCc3ccccn3)n2)c1	.	.	.	.	-3.1%[57.4 µM]	.
O=C(Nc1nnc(S(=O)(=O)N2CCN(c3ccc(F)cc3)CC2)s1)c1ccccc1	-6.4%	27.4	1.9%	2.5%	-2.8%	0.0%
Cc1ccc2sc(N(CCCN(C)C)C(=O)CN3C(=O)c4ccccc4C3=O)nc2c1C	20.6µM*	?	?	20.6µM*	?	16.4µM*
O=C(Nc1ccc(Cl)c(C(F)(F)F)c1)NC1CC2CCCC(C1)N2C1CC1 (configuration not stated)	11.2µM*	?	?	11.2µM*	8.0%	?
CN1CCN([C@H]2[C@@H]3OC[C@@H](O3)[C@@H](NC(=O)Nc3cccc(C(F)(F)F)c3)[C@@H]2O)CC1	.	.	.	.	41.3%[176 µM]	.
C[C@H](NC(=O)c1[nH]cnc1C(=O)Nc1ccccc1)c1ccccc1	?	4.2	-14.1%	?	3.0%	-12.9%
Cc1cccc(OCC2(CNCc3ccc(F)cc3)C[C@@H](O)[C@@H](O)C2)n1 (some centres not stated)	.	.	.	.	-13.0%[176 µM]	.
CCOC(=O)c1ccc(N2CCN(c3ccc(F)cc3)CC2)c(NC(=O)Nc2ccc(CC)cc2)c1	-8.0%	.	.	-5.2%	-17.8%	.
COc1ccccc1C(=O)N1CCCCCC1c1nnc(-c2ccccc2)o1 (configuration not stated)	.	.	.	.	23.1%	.
COc1ccc(C2(C(=O)N3CC(CO)C4(CCNCC4)C3)CCCCC2)cc1 (configuration not stated)	.	.	.	.	31.6µM*	.
NC(=O)c1sc2nc(-c3cccnc3)ccc2c1N	?	-66.7*	2.1%	?	?	11.2%
O=C(Nc1cccc2[nH]ncc12)c1ccc(F)cc1	?	6.1	1.2%	7.31µM*	0.0%	3.7%
O=C(Nc1cccc2cccnc12)c1ccccc1Br	-24.3%	-7.1	-1.2%	?	32.6%	-0.5%
CC(=O)c1c(C)[nH]c(C(=O)OCC(=O)Nc2sc3c(c2C#N)CCC(C)C3)c1C (configuration not stated)	?	13.1	25.9µM*	23.1µM*	?	-9.4%
COc1ccc(-n2cc(CNCCc3cscn3)c(-c3ccccc3Cl)n2)cc1	16.4µM*	-63.3*	-20.9%	11.6µM*	-27.3%	-9.8%
COC(=O)c1ccc(-c2nc3ccc(C)cc3o2)cc1	10.3µM*	-15.7	?	8.2µM*	4.2%	-9.5%
O=C(c1ccco1)N1CCN(C(=O)C2CCCN(c3nnc(N4CCCC4=O)s3)C2)CC1 (configuration not stated)	.	.	.	.	-19.8%	.
